Measured values reported in ChEMBL document CHEMBL3988442, “University of Dundee, Small-Polar-MMV Screening Library” (2021).
Out of some 53,000 compounds screened, about 900 (1.7%) showed an effect of 50% or more. The entries come from a sample that favours strong results as a whole.

These molecules were tested on Mycobacterium tuberculosis (assay: Cornell - Phenotypic assay to identify agents that inhibit growth of Mycobacterium tuberculosis). Settings: 10 mM as filed; unlikely as a test dose.
Type: functional
Design: scale not given: direction of the effect not stated beside the values

Row | Structure (SMILES) | Percent Effect [%]
1 | CN(C)CCN(C)c1ccc(-c2nc(COc3ccccc3)no2)cn1 | 54.95
2 | COc1ccc(-n2cc(CNC(=O)c3ccc[nH]3)nn2)cc1 | 1.2
3 | CN(Cc1ncc[nH]1)c1nc(-c2ccccn2)nc2c1CCNCC2 | 56.27
4 | O=C(c1ccncc1)N1CCCC1c1nc(O)cc(-c2ccccn2)n1 (stereo not given) | -36.16
5 | O=C(N1CCCC1)N1C[C@@H](OCc2cccnc2)[C@H]2OCCC[C@H]21.O=C(O)C(F)(F)F | 12.95
6 | c1ccn(Cc2nnc3n2CCCN(c2cnccn2)C3)c1 | -17.01
7 | CN1CCN(C(=O)c2cc(-c3ccco3)cs2)CC1 | 25.84
8 | CN(C)CC(=O)N1CCN(C(=O)c2cccc3[nH]ncc23)CC1 | 11.64
9 | CCCc1noc(CCC(=O)N2CCCC2c2ccsc2)n1 (stereo not given) | 22.08
10 | COc1cccc(Cn2[nH]c(C)c3c(NC(=O)C(C)OC)nnc2-3)c1 (stereo not given) | 19.31
11 | Cc1ccc(-c2nc(CN3CCn4c(C)nnc4C3)co2)cc1 | -23.96
12 | Cn1cccc1C(O)CNS(=O)(=O)Cc1ccccc1 (stereo not given) | -41.72
13 | CCn1nc(C)c2c1cnn2CC(=O)N1CCN(C)CC1 | 13.07
14 | Cc1ccc(-c2cc(N)c(=O)n(CC(=O)NCC3CC3)n2)s1 | 90.74
15 | Cn1ncc2c(N3CCC(CCO)CC3)nc(C(C)(C)C)nc21 | 26.71
16 | Cc1nc2ccccn2c1CC(=O)N[C@@H]1CC[C@@H](N2CCCC2)[C@@H]1O | 13.48
17 | Cc1csc(N2CCN(C(=O)c3c(C)oc(C)c3C)CC2)n1 | 16.26
18 | CCCN1C[C@H]2CC[C@@H]1CN(Cc1ccc(-n3cccn3)cc1)C2 | 53.91
19 | CCc1ccc(CN(Cc2ccccc2)CC(C)CO)nc1 (stereo not given) | 46.77
20 | Cc1cccc(CN2CCC3(CCN(Cc4ccccn4)C3)C2=O)c1.O=C(O)C(F)(F)F.O=C(O)C(F)(F)F (stereo not given) | 1.967
21 | Cn1cc(NC(=O)C2CC(=O)N(c3n[nH]c4cccc(F)c34)C2)cn1 (stereo not given) | -30.85
22 | CCOc1ccc(C(F)(F)F)cc1NC(=O)N1CCNC(=O)C1 | 13.57
23 | CN(C)S(=O)(=O)NC1CC(=O)N(c2ccccc2Cl)C1 (stereo not given) | 14.57
24 | CC1CCC(NS(=O)(=O)CC(=O)NC2(C(N)=O)CCCC2)CC1 (stereo not given) | -11.11
25 | CCc1ccc(C(=O)NCCNc2ncccn2)cc1 | -25.5

Row | Structure (SMILES) | Percent Effect [%]
26 | Cc1nc(N2CCCOC(Cn3cccn3)C2)c2sccc2n1 (stereo not given) | 26.84
27 | Cn1cccc1CN(C(=O)CC(CC(=O)O)c1cccs1)C1CC1 (stereo not given) | 104.7
28 | CCCn1cc(-c2ccnc(NC3CCCc4ccccc43)n2)c(C)n1 (stereo not given) | 106.6
29 | O=C(CCC(=O)N1CCC(OCc2cccnc2)CC1)c1ccccc1 | -10.19
30 | O=c1[nH]c(CCN2CCN(CC(F)(F)F)CC2)nc2ccccc12 | 106.7
31 | O=C(c1ccccn1)N1CCC(Oc2cccnc2)CC1 | -17.68
32 | Cc1nn(C)c2nc(NCCCN3CCCC(CO)C3)sc12 (stereo not given) | 5.889
33 | O=C(CNc1cc2c(cc1Cl)OCCCO2)NCc1ccc(F)cc1 | -2.409
34 | Cc1nc(-c2cc(C(=O)O)co2)cs1 | 58.57
35 | O=C1CCCN1c1cccc(N2CCC(NCCc3cscn3)CC2)c1 | 24.64
36 | COC(=O)C1=NOC(Cc2cc(OC)c3c(c2)OCO3)C1 (stereo not given) | 104.6
37 | Cc1nc(C2CCCN(C(=O)c3cc(Cl)c4c(c3)OCO4)C2)no1 (stereo not given) | 12.39
38 | CCCc1cncnc1N1CCC2(CCC(=O)N(CCOC)C2)CC1 | -26.49
39 | O=C(c1cc(-c2cccs2)cs1)N1CCSCC1 | 48.33
40 | CC(C)c1sc(Br)nc1C(=O)NCc1cccnc1 | 16.15
41 | CNc1cc(N2CCCC2CNCc2ccc(C)o2)ncn1 (stereo not given) | -46.19
42 | O=C(Nc1ccc(Br)cc1F)c1cc(CN2CCOCC2)on1 | 74.1
43 | Cc1ccsc1CN(CCN(C)C)Cc1ccccn1 | 3.624
44 | FC(F)(F)c1ccc(-c2cc(NC3CCNCC3)nc3[nH]ccc23)nc1 | 3.154
45 | COC(=O)c1ccc(NCc2csc(C)n2)cc1Cl | 15.32
46 | COc1cccc(-c2cc(C(=O)N3N=C(C)CC3(O)C(F)F)[nH]n2)c1 (stereo not given) | 21.19
47 | COC(=O)N1CCN2C[C@H](CO)[C@@H](c3ccccc3)[C@H]2C1 | 9.303
48 | Cc1nc(N2CCOCC2)nc(C)c1NS(=O)(=O)c1ccccc1 | 18.03
49 | CNS(=O)(=O)c1cc(C(=O)NC2CCOc3ccccc32)cc(C)c1C (stereo not given) | -0.5765
50 | O=C(NCCc1ccccn1)c1[nH]nc2c1CCCC2 | 20.26

Row | Structure (SMILES) | Percent Effect [%]
51 | Cc1c(CN2CCOCC2)c(O)n(CCc2ccccc2)c(=O)c1C#N | 66.79
52 | Cc1nc(C2CCCNC2)nc2c1CCCN2Cc1ccccn1.Cl.Cl (stereo not given) | 10.21
53 | O=C(c1nc(Cc2c[nH]c3ccccc23)no1)N1CCCCC1 | -4.941
54 | CCn1nccc1CN(C)c1[nH]cnc2nc(C)nc1-2 | 1.62
55 | O=C(NCCc1ccccc1)NCC(O)c1cccs1 (stereo not given) | 16.84
56 | O=C(NCc1ccc(Br)cc1)C1(O)CCSCC1 | 26.99
57 | CCn1nnnc1-c1cccc(NCc2nc(C)ccc2O)c1 | 4.577
58 | CSCC[C@H](NC(=O)Cn1ccc2c(Br)cccc21)C(=O)O | 5.043
59 | CC(C)N(C(=O)Cn1c(-c2ccco2)cc2cccnc21)C(C)C.Cl | 99.58
60 | COc1ccc(CNC(=O)CNc2cc3c(cc2Cl)OCCCO3)cc1 | 53.68
61 | COCCn1ccc(=O)c(OCC(=O)Nc2ccc(Br)cc2)c1C | 27.51
62 | c1coc(CNCC2Cn3nncc3CO2)c1 (stereo not given) | -14.67
63 | O=C(Cc1cccc(Cl)c1)N[C@@H]1CCNC[C@H]1O | 2.906
64 | O=C(O)C(F)(F)F.O=C(O)C(F)(F)F.c1cc(CN2CCc3ncc(CN4CCOCC4)n3CC2)cs1 | -22.34
65 | O=C(O)C1(Oc2ccc3ccccc3c2)CCN(c2ncccn2)CC1 | 20.42
66 | O=C(c1cncs1)N1CCC(c2cnccn2)CC1 | 7.442
67 | O=C(N1CCOCC1)n1cnc2ccccc21 | 14.08
68 | CC(=O)c1ccc(-n2c(C)cn(CCC(=O)NC(N)=O)c2=O)cc1 | 30.44
69 | COc1ccc(OC)c(Sc2ncccc2C(=O)NCCSC)c1 | -9.266
70 | N#CCSCCCN1CCN(C(=O)c2cccc(Cl)c2)CC1 | 18.37
71 | CN(C)C(=O)Cc1ccccc1NCc1cc(C#N)ccc1F | 3.977
72 | CN1C(=O)CCCC12CCCN(Cc1cccs1)C2.O=C(O)C(F)(F)F (stereo not given) | 15.82
73 | CC(C)c1cc(N2CCN(c3ccc(O)cc3)CC2)n2nccc2n1 | 106.1
74 | FC(F)c1nnc2ccc(N3CCC4(CCOC4)C3)nn12 (stereo not given) | 23.66
75 | COC(=O)Cn1c(=O)nc2n1C(=O)N(c1ccc(F)cc1)C2 | 8.177

Row | Structure (SMILES) | Percent Effect [%]
76 | N#Cc1ccc(S(=O)(=O)N2CC(CC(=O)O)c3ccccc32)cc1 (stereo not given) | 19.47
77 | Cc1ccccc1NC1CCN(C(=O)CCc2ccco2)CC1 | 50.28
78 | Cc1nc(CN2CCCN(C(=O)CC(C)n3cccc3)CC2)cs1 (stereo not given) | 7.748
79 | Cc1nc(CN2C(=O)CC[C@@H]3[C@H]2CCN3C2CCOC2)cs1.O=C(O)C(F)(F)F (stereo not given in full) | 9.813
80 | Cc1noc(-c2ccc(-n3ncc(C(=O)O)c3C)nc2)n1 | 11.73
81 | Cc1oncc1C(=O)N1CCOCC2(CCN(c3ccccn3)C2)C1.O=C(O)C(F)(F)F (stereo not given) | -11.19
82 | CS(=O)(=O)CCn1ccc(NC(=O)Cc2c[nH]c3ccccc23)n1 | 31.98
83 | O=C1CCC(=O)N1CCOc1nc(-c2ccccc2Cl)no1 | 8.319
84 | COc1ccc(-n2cnc(Cl)c2CO)cc1 | 11.93
85 | CN(C)CCN1C(=O)CCC12CCCN(C(=O)c1ccncc1F)C2.O=C(O)C(F)(F)F (stereo not given) | -23.79
86 | COc1cc(CCC(=O)N2CCC(c3cc4nccnc4[nH]3)CC2)on1 | 16.88
87 | CNc1ccnc(NCC(=O)Nc2cc(C)ccc2OC)n1 | -15.75
88 | Cc1ccc(CSc2nc(N)cc(NCC(=O)N3CCNCC3)n2)cc1 | -47.88
89 | O=C1NC2(CCc3ccccc31)CCN(C(=O)c1ccncc1)C2 (stereo not given) | 9.772
90 | COc1c(C)cnc(CN(C)C(=O)Nc2ccc3c(c2)CCO3)c1C | 65.58
91 | Cc1cccc(C(=O)N2C[C@H](NS(C)(=O)=O)[C@@H]3OCCC[C@@H]32)n1 | 2.201
92 | CC(C)c1cc(CN(C)C(=O)CN2CCNC2=O)no1 | -1.518
93 | Cc1cccc(CN2CCC(C3Nc4ccccc4S(=O)(=O)N3)CC2)n1 (stereo not given) | -13.88
94 | CC(C)(C)C(=O)NS(=O)(=O)c1ccc(F)cc1C(F)(F)F | 31.3
95 | O=S(=O)(Cc1ccccc1)NCCNc1ccc(-n2cccc2)nn1 | 12.63
96 | CSC(C)CCN(Cc1ccccn1)Cc1sccc1C (stereo not given) | 52.37
97 | CCNc1ncc(C(=O)NCc2ccc(F)c(C(F)(F)F)c2)cn1 | -33.7
98 | Cc1cccc(SC2CCN(C(=O)CCCn3cnnn3)CC2)c1 | 50.26
99 | CCOc1ccccc1C(=O)NCCc1ccoc1 | 23.58
100 | O=C(CCn1ccc2ccc(Cl)cc21)NCc1ccc(C(=O)O)cc1 | 28.36
